Source: PubChem BioAssay
GLP1R cytotox = cytotoxicity counter-screen for GLP-1 receptor inverse agonists. Potency, µM (series often up to 38.3 µM), without a hit: top-dose activity change, negative = inhibition, actives largely listed as inhibitors. HEK293 cAMP-luciferase reporter cells, luminescence, 24 h. 0.13% of 410,000 active;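 also: loss of luciferase light is scored as toxicity; % is scaled to controls: 0 for no effect and ±100 for the full control effect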
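MLSMR compounds, 24 hr on cells at 37 deg C/5% CO2; luminescence after luciferase reagent (12 min RT). Inhibition counted as the undesired cytotoxic outcome.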
GLP-1R inv ag = GLP-1 receptor (human) inverse agonism; AID 624417; HEK293 GLP-1R CRE-luciferase, luminescence, 24 h; GLP-1R form is constitutively active; Potency, µM (series often up to 38.3 µM), for the others: at the highest dose activity change, negative = inhibition, usual class: inhibitors; 1.6% of 410,000 active; also: % is scaled to controls: 0 for no effect and ±100 for the full control effect; nearly all actives have a fitted effect of over 55% in size
Target sequence (P43220 whole entry, looked up): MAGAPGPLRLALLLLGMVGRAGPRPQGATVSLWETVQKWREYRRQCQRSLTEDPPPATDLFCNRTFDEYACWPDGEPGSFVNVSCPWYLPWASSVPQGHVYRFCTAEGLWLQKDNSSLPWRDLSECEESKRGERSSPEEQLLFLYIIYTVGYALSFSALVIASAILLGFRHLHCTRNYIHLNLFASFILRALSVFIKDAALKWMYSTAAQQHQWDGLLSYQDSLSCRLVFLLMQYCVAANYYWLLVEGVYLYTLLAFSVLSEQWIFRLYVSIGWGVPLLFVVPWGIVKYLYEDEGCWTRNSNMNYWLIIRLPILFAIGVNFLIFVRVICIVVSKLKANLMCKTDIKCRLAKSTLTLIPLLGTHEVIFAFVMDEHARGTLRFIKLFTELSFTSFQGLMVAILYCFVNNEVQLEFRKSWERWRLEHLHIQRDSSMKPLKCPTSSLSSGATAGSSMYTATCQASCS
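Constitutively active GLP-1R drives a cAMP-responsive luciferase in stably transfected HEK293 cells; test compounds are added after overnight (12 h) attachment and left 24 hr, and signal loss in luminescence marks inhibition.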
PTHR1 agonist = agonists of human PTHR1 parathyroid hormone receptor | Q03431 | HEK293 GP2 PTHR1 cells, GloSensor cAMP luminescence, 1 h | Potency, µM (highest dose often 115 µM), without a hit: top-dose activation, usual class: activators | 0.075% of 410,000 active; also: nearly all actives have a fitted effect of over 55% in size
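HEK-293-derived GP2 cells expressing PTHR1 and a GloSensor cAMP reporter, 3,000/well, plated overnight, given luciferin plus IBMX (each 0.5 mM as added) for 1 h at 37 °C, then compound for 1 h at 37 °C. Luminescence was read after 15 min at room temperature.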
GLP-1R agonist = activates the human GLP-1 receptor | HEK293 GLP-1R CRE-luciferase, luminescence, 4-6 h; cells express a hypersensitive GLP-1R form | Potency, µM (highest dose often 45.6 µM), for the others: top-dose activation, hits mostly activators | 0.007% of 380,000 active; also: % of control where 0% means no effect
* hit, by the source's call; [ ] = remark or other dose. Sampled rows, rich in hits. Any-hit rate of the full collection: about 1.7%. Calls follow the shape of the dose curve; as a rule, active = well fitted curve in the direction sought with a large enough effect; inconclusive = small, poorly fitted or top-dose-only effect, or another doubt; inactive = no such curve, though single readings can be large; an effect the other way counts as inactive or inconclusive. Potency is read from the fitted curve at half-maximal effect.

For CN(CCNC(=O)c1ccc(CS(=O)(=O)c2c(Cl)cccc2Cl)o1)CCc1ccccc1 the results were GLP1R cytotox -30%, GLP-1R inv ag inconclusive, PTHR1 agonist inactive and GLP-1R agonist 4%.
For O=C(Nc1cccc(C(F)(F)F)c1)Nc1ccc2snnc2c1 the results were GLP1R cytotox -25%, GLP-1R inv ag 11µM*, PTHR1 agonist -38% and GLP-1R agonist -6%.
CC(C)(C)C1CCC(=NNc2nc3ccccc3[nH]2)CC1 (configuration not stated) was read as GLP1R cytotox -25%, GLP-1R inv ag inconclusive, PTHR1 agonist -13% and GLP-1R agonist 10%.
`C/C(=N\NC(=O)c1cc(C)nc2ccccc12)c1ccccn1` gave GLP1R cytotox 3.2µM*, GLP-1R inv ag inconclusive, PTHR1 agonist -96% and GLP-1R agonist -6%.
Screening COc1ccc(NC2=NC(=S)N(c3ccccc3C)C23CCCCC3)cc1 returned GLP1R cytotox -20%, GLP-1R inv ag 7.9µM*, PTHR1 agonist inactive and GLP-1R agonist -7%.
Cc1ccc(Cn2ccsc2=NC(=O)CCl)cc1 was read as GLP1R cytotox -40%, GLP-1R inv ag 10µM*, PTHR1 agonist -67% and GLP-1R agonist 20%.
CC(C)c1nc2ccc(C(=O)NCCCN3CCN(c4ccc(F)cc4)CC3)cc2o1 was read as GLP1R cytotox -8%, GLP-1R inv ag inconclusive and PTHR1 agonist inactive.
`CCOc1ccc(NC(=O)N(Cc2cn(CC)c3ccccc23)C2CCCCCC2)cc1` gave GLP1R cytotox -30%, GLP-1R inv ag 11µM* and PTHR1 agonist -24%.
Screening COC(=O)C=CC(=NNc1ccccc1)c1ccccc1 returned GLP1R cytotox -8%, GLP-1R inv ag 7.9µM*, PTHR1 agonist -5% and GLP-1R agonist inconclusive.
For O=C(c1cc2c(c(-c3cccc(-c4ccc(F)cc4)c3)n1)[C@H](CCO)N(C(=O)c1ccc3c(c1)OCO3)C2)N1CCOCC1 the results were GLP1R cytotox 4%, GLP-1R inv ag -26%, PTHR1 agonist -2% and GLP-1R agonist 2%.
Cc1ccc2c(c1)c1c(n2CC(O)Cn2c(C)nc3ccccc32)/C(=N\O)CCC1 (configuration not stated) was read as GLP1R cytotox inconclusive, GLP-1R inv ag 10µM*, PTHR1 agonist inactive and GLP-1R agonist -12%.
For COc1cc(CNCCN2CCOCC2)ccc1OCc1ccc(Cl)cc1Cl the results were GLP1R cytotox -29%, GLP-1R inv ag 3.2µM*, PTHR1 agonist inactive and GLP-1R agonist -12%.
Cc1cc2c3c(c1)C(C)(c1ccccc1)CC(C)(C)N3C(=O)C21C(C#N)=C(N)OC2=C1C(=O)CC(C)(C)C2 (configuration not stated) was read as GLP1R cytotox -24%, GLP-1R inv ag inconclusive, PTHR1 agonist -6%[57.5 µM] and GLP-1R agonist -17%.
`Cn1cnnc1Sc1ccc(C(=O)OCC(=O)NC2CC2)cc1[N+](=O)[O-]` gave GLP1R cytotox 6%, GLP-1R inv ag 3%, PTHR1 agonist 25% and GLP-1R agonist 8%.
Screening O=C(C[C@@H]1C/C=C\C[C@H](Cc2ccc(F)cc2)C(=O)OC[C@@H]2CCCN2C1=O)N[C@H](CO)Cc1ccccc1 returned GLP1R cytotox -4%, GLP-1R inv ag inconclusive, PTHR1 agonist -9% and GLP-1R agonist -6%.
For Cc1ccc(CNC(=O)CCCCn2c(=O)c3ccccc3n(Cc3c(C)cc(C)cc3C)c2=O)cc1 the results were GLP1R cytotox -2%, GLP-1R inv ag -2%, PTHR1 agonist -35% and GLP-1R agonist 0%.
Screening O=C1c2ccccc2-c2onc3ccc(NCc4ccco4)c1c23 returned GLP1R cytotox 11µM*, GLP-1R inv ag inconclusive, PTHR1 agonist -33% and GLP-1R agonist 15%.
For COc1ccc(C(=O)NCCN(C)C)c2nc3ccccc3cc12 the results were GLP1R cytotox inconclusive, GLP-1R inv ag inconclusive, PTHR1 agonist inactive and GLP-1R agonist -23%.
O=C(COC(=O)Cn1cnc2ccccc2c1=O)Nc1cc(Cl)ccc1[N+](=O)[O-] was read as GLP1R cytotox -7%, GLP-1R inv ag 6%, PTHR1 agonist -12% and GLP-1R agonist -8%.
`COc1ccnc(CSC(N)=Nc2cccc(C(F)(F)F)c2)c1` gave GLP1R cytotox 14%, GLP-1R inv ag 11µM*, PTHR1 agonist -16% and GLP-1R agonist 12%.
